The results in this text go back to PubChem BioAssay (NCI).

About 83,000 compounds went through this panel and 20% of them were active in at least one assay; those are over-represented in the sample as a whole.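 The endpoint reported here, percent growth, reads 100 for growth as untreated, 0 for no net growth and -100 for all cells dead.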 Unmarked numbers belong to inactive results. Calls of active or inactive are those of the source. How the source made its calls: active means growth percent below 10; inactive means the rest.

The test deals with MDA-MB-468 breast. In words: NCI-60 one-dose screen, 48 h (100 = growth as untreated, 0 = no growth, -100 = all killed). To be noted: 10 µM unless noted.
As for `CCCCCCCCCCCCNC(=O)[C@H]1CSC(c2cc3ccccc3s2)N1` (some centres not stated), the growth was -57.9% (active). In the case of `CC(C)n1c(NCCc2ccc(O)c(O)c2)nc2c1c(=O)n(C)c(=O)n2C`, the growth was 73.8%.

On to `COC12C=C/C(=C(/C(=O)OCc3cncnc3)C(=O)CCCCCCCCC3(OC)C=C/C(=C(/C(=O)OCc4cncnc4)C(=O)CCCCCCCC1)O3)O2`, for which the growth is -39.8% (active).

Turning to `COc1nc(/C=C\Nc2ccc3c(c2)OCCOCCOCCOCCO3)nc(OC)n1`, the growth is 108%. Next, `COc1cc2cc(Oc3ccc(NC(=O)c4cccc(C(F)(F)F)c4)cc3)c(C)nc2cc1OC`: 9.35% (active); `CCN1CCN(CCNc2nccc(-c3c(-c4ccc(F)c(OC)c4)nc4sccn34)n2)S1(=O)=O`: 80.1%; `O=C(Nc1cccc(-c2nc(-c3ccc(NC(=O)c4cccnc4)cc3Cl)no2)c1)Nc1ccc(NC(=O)C2CC2)c(C(F)(F)F)c1`: -72.6% (active). Next, `CC(C)N=C(N)/N=C(\N)Nc1ccc2ccc3ccccc3c2c1`: -91.1% (active); `NCCNc1nc2ccccc2c2c(=O)c3cc(F)cc(Cl)c3sc12`: -12.5% (active); `Cc1cc(Cl)c2c(N(C)C)cccc2n1`: 77.4%. Next, `COc1cc(NCCN(CC(C)C)CC(C)C)c2ncc(C)cc2c1`: 11.7%.

As to `COc1ccc2[nH]c(O)c(/C=c3/cc4c(c(-c5ccc(F)c(OC)c5)n3)=Nc3ccccc3-4)c2c1`, the growth is -70.4% (active).
